# The list is not random: actives were taken first. Their share in the collection is about 4.5%.
# hgDAF12 agonist – hgDAF-12 agonism, primary luciferase screen | HEK293 GAL4-hgDAF12 UAS-luciferase reporter, agonist luminescence; normalized to butyrate control | actives 1.8% (n = 370,000) | activation, % at 6.8 µM;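 active = activation above a cutoff set at the mean of all screened compounds plus 3 SD, cut at about 10% in these data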;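 also: 0% = DMSO wells and 100% = sodium butyrate wells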
# hcDAF12 agonist – activators of H. contortus DAF-12 nuclear receptor; HEK293 hcDAF-12 lit1-tk-luc reporter, luminescence; 0% DMSO, 100% Δ7-dafachronic acid; activation, % at 6.8 µM; actives 1.4% (n = 370,000);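 active = activation above the mean of all tested compounds plus 3 SD, cut at about 5.5% in these data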;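 also: 100% = response to 3 µM Δ7-dafachronic acid high control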
# DAX1 inh-1 – inhibitors of DAX1 repression of SF-1 activated StAR promoter. actives 1.1% (n = 370,000). inhibition, % at 6.8 µM. HEK293T StAR-luciferase reporter, SF-1/DAX-1 repression relief;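 active = inhibition above the mean over all tested compounds plus 3 SD, cut at about 3.6% in these data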;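 also: 0% = DAX-1 cells with DMSO and 100% = cells lacking DAX-1 with DMSO; higher inhibition means more luminescence from relief of DAX-1 repression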
# ssDAF-12 act – S. stercoralis DAF-12 activation, primary screen. HEK293 ssDAF-12/GRIP1 lit1-tk-luc reporter, luminescence; % of 3 µM dafachronic acid response. activation, % at 6.8 µM. actives 1% (n = 370,000);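 active = activation above the mean over all tested compounds plus 3 SD, cut at about 0.9% in these data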;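 also: 0% = DMSO-only wells and 100% = 3 µM delta7-dafachronic acid wells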
# DAX1 inh-2 – inhibits human nuclear receptor DAX1. P51843. HEK293 Gal4-DAX1 luciferase reporter, luminescence. inhibition, % at 6.75 µM. actives 0.99% (n = 340,000);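 active = inhibition above the mean over all tested compounds plus 3 SD, cut at about 4.2% in these data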;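 also: 0% = DAX1-transfected cells with DMSO and 100% = empty-vector control cells with DMSO; inhibition shows as a rise in luminescence from relieved DAX1 repression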
# GAA850 FXN act – frataxin GAA850 promoter activation. actives 0.56% (n = 360,000). HEK293 lucGAA850 FXN promoter luciferase reporter, 24 h; percent of 10 µM SAHA response. activation, % at 6 µM. AID 540364;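 active = activation above the average of all compounds screened plus 3 SD, cutoff fixed separately per campaign, cut at about 7.5% in these data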;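 also: 0% = DMSO wells and 100% = 10 µM SAHA wells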
# LXRb hcDAF ctr – activates human LXR-beta, counter-screen for hcDAF-12 agonists; shares compounds with hcDAF12 agonist; HEK293 Gal4-LXR tk-luc reporter, luminescence, 24 h; normalized: DMSO 0%, positive control 100%; activation, % at 6.8 µM; 3,400 tested, under 10 active; AID 743027;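 active = mean percent activation of the reporter above a cutoff set as the average over tested compounds plus their standard deviation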
# Target sequence (P55055 whole entry, looked up, the tested form may be a part): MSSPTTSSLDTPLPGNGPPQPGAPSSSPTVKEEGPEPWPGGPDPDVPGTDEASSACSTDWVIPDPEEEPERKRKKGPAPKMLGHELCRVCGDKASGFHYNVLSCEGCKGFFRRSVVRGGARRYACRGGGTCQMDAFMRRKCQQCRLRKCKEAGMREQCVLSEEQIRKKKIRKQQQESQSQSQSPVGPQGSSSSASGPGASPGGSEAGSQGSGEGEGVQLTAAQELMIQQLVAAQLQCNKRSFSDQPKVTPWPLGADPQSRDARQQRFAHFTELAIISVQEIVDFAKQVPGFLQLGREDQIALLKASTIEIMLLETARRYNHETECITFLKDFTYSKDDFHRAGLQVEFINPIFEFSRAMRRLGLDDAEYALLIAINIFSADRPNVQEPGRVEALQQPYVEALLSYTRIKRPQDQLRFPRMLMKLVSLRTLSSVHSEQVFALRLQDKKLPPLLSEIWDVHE
# hcDAF12 ag – hcDAF-12 agonism, confirmation assay. HEK293 hcDAF-12 lit1-tk-luc reporter, luminescence; % of Δ7-dafachronic acid response. AID 743032. activation, % at 6.8 µM. shares compounds with hcDAF12 agonist. actives 61% (n = 3,400);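 active = mean activation across triplicate tests above the threshold derived from the earlier primary screen, cut at about 5.5% in these data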;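 also: 0% = DMSO only wells and 100% = 3 µM Δ7-dafachronic acid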
# Starred values were filed as active, the others as inactive; · = no result given.
SMILES,hgDAF12 agonist,hcDAF12 agonist,DAX1 inh-1,ssDAF-12 act,DAX1 inh-2,GAA850 FXN act,LXRb hcDAF ctr,hcDAF12 ag
COc1ccc(-c2nc3ccccc3s2)cc1O,4,12*,2,0,-5,-4,1,13*
CC(C)(C)c1ccc(-c2nnc(SCC(=O)Nc3ccc(S(=O)(=O)Nc4nccs4)cc3)n2-c2ccc(Cl)cc2)cc1,3,-1,1,-1,·,·,·,·
O=C1CCOc2cc(OCc3ccccc3)ccc21,12*,9.2*,3,0,1,1,2,6.2*
CN(CCCN1CCOCC1)C(=O)c1cc(COc2ccc(F)cc2F)on1,-1,0,0,-1,1,1,·,·
Cc1nn(C)c(C)c1S(=O)(=O)NC1CCCC1,1,-1,-1,-1,1,1,·,·
CCn1nc2cc(C(=O)NCCc3cccs3)ccc2c1OC,8,8.1*,2,0,4.6*,4,1,5.7*
CN(C(=O)c1ccccc1C(=O)OCC(=O)Nc1ccccc1)c1ccccc1,-2,-1,0,-1,1,0,·,·
O=C(NC1CCCCN(Cc2cccc(Cl)c2)C1=O)c1ccc(-c2ccccc2)cc1 (configuration not stated),4,0,-4,-2,·,·,·,·
Cc1cc(NC(=O)COC(=O)c2oc3c(Cl)cccc3c2C)no1,2,6.8*,0,0,3,-3,0,3
O=C(C1CCN(c2ncnc3c2sc2cccc(F)c23)CC1)N1CCN(Cc2ccccc2)CC1,-3,1,-1,-1,·,·,·,·
Oc1ccc(Nc2ccccc2F)c2cccnc12,3,3,·,0,·,·,·,·
O=C(CCn1c(=S)oc2ccccc21)Nc1cccc(F)c1,-1,7.5*,0,-1,-1,2,-1,-2
Cc1ccc(NC(=O)OC2CC3CC2[C@H]2CCCCN2[C@H]3C)cc1 (some centres not stated),4,-2,-1,0,·,·,·,·
Cc1ccc(Nc2nnc(SC/C(O)=C(\C#N)c3nc4ccccc4[nH]3)s2)c(C)c1,1,9.4*,0,0,1,-1,0,5
CN(C)CCn1c(NC(=O)c2ccc(Cl)cc2)nc2ccccc21,5,7.1*,3.8*,0,1,3,1,9.9*
C(=N\Nc1ccccc1)/c1nc2ccccc2s1,24*,18*,3,3.8*,4.8*,1,3,23*
C[C@@H]1CCCN1c1cccc2c1S(=O)(=O)N(C1CC1)CCCO2,-2,-3,0,-1,·,·,·,·
Cc1cccnc1NC(=O)c1ccc(NS(=O)(=O)c2ccc3[nH]c(=O)[nH]c3c2)cc1,2,4,0,-1,1,1,·,·
O=C(NC1CCCCN(Cc2cccc(Cl)c2)C1=O)c1ccc(F)c(F)c1 (configuration not stated),0,-1,0,-2,·,·,·,·
Cc1cccc(Nc2nnc(SC/C(O)=C(\C#N)c3nc4ccccc4[nH]3)s2)c1,0,7.2*,1,1.5*,0,3,0,7.0*
CN1CCc2c(sc(/N=C/c3c[nH]c4ccccc34)c2C#N)C1,4,8.7*,2,1,·,3,1,9.0*
CCN(CC)c1ccc(/C=N/N2C(=O)c3ccccc3C2=O)c(O)c1,2,6.6*,0,-1,0,-1,0,1
Nc1ccc2nc(-c3ccc(Cl)cc3)[nH]c2c1,4,7.0*,2,0,2,4,1,4
O=C(NCCc1cccs1)c1ccc(Cl)cc1,11*,7.6*,3,1,-2,2,1,2
COc1ccc(S(=O)(=O)NC(C(=O)OCC(=O)Nc2ccc(N3CCOCC3)cc2)C(C)C)cc1 (configuration not stated),-1,0,1,0,1,-2,·,·
SMILES,hgDAF12 agonist,hcDAF12 agonist,DAX1 inh-1,ssDAF-12 act,DAX1 inh-2,GAA850 FXN act,LXRb hcDAF ctr,hcDAF12 ag
Cc1ccc(NC(=O)c2ccc(OC(=O)COc3cccc(Cl)c3)cc2)cc1,12*,7.6*,3.9*,0,1,6,1,4
CC(=O)Nc1sc2c(c1-c1nc3ccccc3s1)CCN(C(C)C)CC2,-1,13*,·,1.1*,·,·,1,15*
CCCc1nnc(SCC(=O)N2CCCCC2C)n1CC1CCCO1 (configuration not stated),1,-2,0,-1,0,2,·,·
C[C@H](O)[C@@H]1CN2CCc3ccc(-c4ccc5c(c4)OCO5)cc3[C@@H]2C[C@@H]1N(C)C(=O)c1cccc(Cl)c1,3,-2,0,-1,·,·,·,·
Cc1nn(-c2ccccc2)c2sc(C(=O)NCC3CCCO3)cc12 (configuration not stated),-1,0,-2,-2,·,·,·,·
COC(=O)CC(=O)CSc1nc2c(cc1C#N)CCCCC2,11*,10*,3,0,2,2,0,4
CCN1CCc2nc(NC(=O)c3ccccc3)sc2C1,7,8.9*,4.0*,1,-1,1,1,6.8*
COc1ccc(CC(=O)Nc2ccc(NC(=O)c3ccccc3F)cc2)cc1,1,9.8*,0,-2,0,1,0,0
CNc1c2cccc(C)c2nc2c(C(=O)NCCN(C)C)cccc12,9,38*,-5,4.1*,4,-15,0,-4
Cc1sc2c(c1C)CN(CCN1CCOCC1)CN2C(=O)c1ccccc1,9,9.6*,1,1,2,1,0,6.0*
CC(C)=N/N=C(/c1ccc([N+](=O)[O-])cc1)C12CN3CN(CN(C3)C1)C2,-1,6.9*,0,-1,0,1,0,0
COCCCNc1nc2c(-c3cccc(C)c3)nnn2c2ccccc12,3,6.9*,-1,0,0,-1,0,2
COc1ccc(-n2nc3c(c2NC(=O)c2ccc(S(=O)(=O)N4CCOCC4)cc2)CS(=O)(=O)C3)cc1,4,0,0,-1,2,2,·,·
Cc1ccc2c(c1)C1CS(=O)(=O)N(Cc3ccc(F)cc3)CN1C2 (configuration not stated),0,-1,-1,-1,·,·,·,·
O=C(Nc1ccccc1)n1cc(-c2ccccn2)c(N2CCOCC2)n1,6,7.2*,1,2.2*,0,1,0,4
CCc1cc(C(=O)Nc2ccc(C)cc2Br)cs1,12*,9.1*,3.7*,1.6*,1,6,1,12*
C#CCN1CC(N(C)CCOC(=O)CCCc2ccccc2)CS1(=O)=O (configuration not stated),-1,-3,0,-1,·,·,·,·
COc1ccc(C(=O)NC2CCCCCCC2)cc1OC,2,0,0,-1,3,2,·,·

# Screening data deposited in PubChem by The Scripps Research Institute Molecular Screening Center.
